Records with an inconclusive call do not appear. Activity calls are given as the source filed them. The call rests on the fitted dose curve.
Columns and labels:
[1] = Primary qHTS for Huh7 cytotoxicity: counterscreen for inhibitors of MERS-S pseudotyped particle cell entry (AID 1479147)
[2] = Primary qHTS for inhibitors of MERS-S pseudo-typed particle cell entry (AID 1479149); further: nearly all actives have a fitted effect of over 60% in size
[3] = Primary qHTS for Vero E6 cytotoxicity: counterscreen for inhibitors of SARS-S pseudo-typed particle cell entry (AID 1479150)

Measured: Potency

Oc1ccccc1
inactive: [1] | [2] | [3]

Cc1cc(O)cc2c1O[C@](C)(CCC[C@H](C)CCC[C@H](C)CCCC(C)C)CC2
inactive: [1] | [2] | [3]

O=C(OCC1(COC(=O)c2cccnc2)CCCC(COC(=O)c2cccnc2)(COC(=O)c2cccnc2)C1O)c1cccnc1
inactive: [1] | [2] | [3]

Cc1nc2ccc(CN(C)c3ccc(C(=O)N[C@@H](CCC(=O)O)C(=O)O)s3)cc2c(=O)[nH]1
inactive: [1] | [2] | [3]

CC(N=C(NC#N)Nc1ccncc1)C(C)(C)C (centres undefined)
inactive: [1] | [2] | [3]

CCS(=O)(=O)CCn1c([N+](=O)[O-])cnc1C
inactive: [1] | [2] | [3]

CC(=O)OC(C)OC(=O)C(C)c1ccc(-c2ccccc2)c(F)c1 (centres undefined)
inactive: [1] | [2] | [3]

O=C(NCCO[N+](=O)[O-])c1cccnc1
inactive: [1] | [2] | [3]

Cc1c(C(=O)O)c(O)cc2c1C(=O)c1c(O)c([C@@H]3O[C@H](CO)[C@@H](O)[C@H](O)[C@H]3O)c(O)c(O)c1C2=O
inactive: [1] | [2] | [3]

Cc1ccc(C(=O)C(C)CN2CCCCC2)cc1 (centres undefined)
inactive: [1] | [2] | [3]

C=CC1=C(C(=O)O)N2C(=O)[C@@H](NC(=O)/C(=N\O)c3csc(N)n3)[C@H]2SC1 (stereo in doubt)
inactive: [1] | [2] | [3]

C[C@H]1O[C@@H](n2cc(F)c(=O)[nH]c2=O)[C@H](O)[C@@H]1O
inactive: [1] | [2] | [3]

C/C=C1\[C@H]2C=C(C)C[C@]1(N)c1ccc(=O)[nH]c1C2
inactive: [1] | [2] | [3]

— PubChem BioAssay (NCATS)
